Assay outcomes from PubChem.
Sampled rows, rich in hits. Any-hit rate of the full collection: about 1.8%.
IEC-6 cytotox: kills IEC-6 intestinal cells in KLF5 counter-screen | IEC-6 cytotoxicity, luminescence viability | inhibition, % at 5 µM | actives 0.78% (n = 290,000);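 also: 0% = plate median of test compound wells and 100% = cytotoxic reference compound wells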
APP 5UTR inh: APP translation inhibition; SH-SY5Y APP 5'UTR-luciferase reporter, luminescence; inhibition, % at 2 µM; actives 0.82% (n = 190,000); AID 1285;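 active = inhibition above a set limit, derived from the sample mean plus 3 SD, cut at about 45% in these data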
Ba/F3 V617F tox: loss of viability in JAK2V617F-driven Ba/F3 cells; Ba/F3 EpoR-JAK2V617F viability, ATP luminescence; inhibition, % at 5.6 µM; actives 1.1% (n = 220,000);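 active = inhibition above the campaign mean plus 3 SD over all tested compounds, cut at about 24% in these data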;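 also: cytokine-independent growth of Ba/F3 cells driven by EpoR plus mutant JAK2; 0% = DMSO-treated cells and 100% = JAK inhibitor I control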
KLF5 inhibitor: kruppel-like factor 5 inhibition; DLD-1 KLF5 promoter-luciferase reporter, luminescence; inhibition, % at 5 µM; actives 0.23% (n = 290,000); AID 1700;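 active = inhibition above a per-plate limit of that plate's mean compound inhibition plus 3 SD, cut at about 60% in these data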;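 also: 0% = DMSO wells and 100% = LY294002 at 200 µM; higher means less KLF5 promoter-driven luciferase light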
BaF3 tox: reduces parental Ba/F3 cell viability, JAK2V617F counter-screen; AID 1486; CellTiter-Glo ATP luminescence; inhibition, % at 5.6 µM; actives 1.1% (n = 220,000);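 active = inhibition above a per-campaign cutoff, the mean inhibition of all tested compounds plus 3 SD, cut at about 27% in these data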;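 also: 0% = DMSO wells and 100% = JAK Inhibitor I control wells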
IEC-6 cytotox cf: confirmation of cytotoxic compounds in rat IEC-6 intestinal epithelial cells. shares compounds with IEC-6 cytotox. IEC-6 rat intestinal epithelial viability, luminescence. inhibition, % at 5 µM. actives 63% (n = 1,900). AID 1907;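 also: 0% = vehicle and 100% = reference cytotoxic drug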
An asterisk follows results filed as active; . = no result shown. Rule as the data show it, unless noted: active = inhibition above about 22%; inactive = the rest.

SMILES | IEC-6 cytotox | APP 5UTR inh | Ba/F3 V617F tox | KLF5 inhibitor | BaF3 tox | IEC-6 cytotox cf
CCOC(=O)C1(CCc2ccccc2)CCN(CC(O)CO)CC1 (centres undefined) | 1 | . | . | -8 | . | .
CCCCC/C(=N\O)c1c[nH]c2ccccc12 | 1 | -11 | -1 | 1 | 4 | .
Cc1cccc(-n2c(/C=C/c3ccccn3)nc3ccccc3c2=O)c1 | -2 | . | . | -21 | . | .
CC(C(=O)c1c[nH]c2ccccc12)N1CCc2ccccc2C1 (centres undefined) | 2 | -4 | 26* | -4 | 43* | .
CN1CC=C(c2c[nH]c3ccccc23)CC1 | -1 | -1 | 29* | 15 | 61* | .
COc1ccc(C(=O)OC2CC3CCC(C2)[N+]3(C)[O-])cc1OC (centres undefined) | -9 | . | . | 1 | . | .
CCC[N+]12CCC(CC1)C(=C(c1ccccc1)c1ccccc1)C2 | -6 | 18 | 18 | -7 | 36* | .
CC[n+]1c(/C=C/N(C)c2ccccc2)sc2ccc(Cl)cc21 | 16 | 13 | 80* | -7 | 72* | .
